Assay outcomes deposited in PubChem by Broad Institute.
Most compounds without a hit are left out; they make up all but 4.8% or so of the library.
AI-2 QS mod: Vibrio harveyi AI-2 quorum sensing modulators, primary screen, JMH597 strain, luminescence/OD600 ratio; activity change, % at 7.5 µM; 300,000 compounds, 0.4% hits; Vibrio harveyi JMH597 AI-2 luminescence/OD600 ratio, 9 h; hits give low values; strain lacks LuxN and CqsS sensors; 0 = neutral-control median; AID 2094, 2009; in the data active = activity change below about -75%, passing the limit was not always enough;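 note: luminescence divided by OD600 gain over 9 h not by final OD600 alone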
HIF activator: HIF pathway transcriptional activators, primary screen, cell-based, U2OS HRE-luciferase, luminescence. AID 1910, 2009. 300,000 compounds, 0.32% hits. U2OS HRE-luciferase reporter; normalized: DMSO 0%, desferrioxamine 100%. activation, % at 7.5 µM (by protocol);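 active = mean activation of at least 10% of the iron chelator positive control signal, with at least half of replicates also reaching 10%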
ALR inh: inhibitors of human ALR sulfhydryl oxidase, primary screen, biochemical, H2O2 detection, HRP-luminol luminescence, single point; inhibition, % (concentration not given with the values); purified ALR, DTT oxidation; AID 485317, 2010; FAD-linked sulfhydryl oxidase ALR (Homo sapiens), P55789; 290,000 compounds, 3.8% hits;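 active = mean replicate inhibition above about 79%, with every replicate also reaching it, limit read from the data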
Target sequence (P55789 whole entry, looked up): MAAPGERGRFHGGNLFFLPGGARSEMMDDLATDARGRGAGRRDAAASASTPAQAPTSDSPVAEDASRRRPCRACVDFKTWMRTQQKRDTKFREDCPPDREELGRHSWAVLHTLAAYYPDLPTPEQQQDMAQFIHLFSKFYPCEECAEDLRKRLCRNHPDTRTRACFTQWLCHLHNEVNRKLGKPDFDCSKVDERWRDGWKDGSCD
Mot1-301 SUMO: yeast Mot1-301 growth rescue at high temperature, primary screen, SUMOylation pathway inhibitor project, S. cerevisiae, ATP luminescence, 38.5C. growth rescue, % at 18.8 µM. S. cerevisiae Mot1-301 growth rescue; percent above DMSO median, 100 means doubled. AID 2716, 2010. 320,000 compounds, 1% hits;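 active = every valid replicate shows activation above 250% relative to neutral control wells; inactive = the rest, any valid replicate at or below 250%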
Numbers stand for hits.

Results for O=C(Nc1ccc(Cl)cc1F)C1CCN(S(=O)(=O)c2cccc3nonc23)CC1 ?
AI-2 QS mod: inactive; HIF activator: inactive; ALR inh: inactive; Mot1-301 SUMO: inactive

How did O=C(NC1CC1)c1cc(-c2ccco2)nc2ccccc12 do in these assays?
AI-2 QS mod: inactive; HIF activator: inactive

What do the screens show for `O=C(NCCCSc1ccccc1)c1cc(Br)ccc1O`?
AI-2 QS mod: inactive; HIF activator: inactive; ALR inh: inactive; Mot1-301 SUMO: inactive

Results for CCS(=O)(=O)NC(C)C(c1cccs1)N1CCN(c2ccc(OC)cc2)CC1 (configuration not stated) ?
AI-2 QS mod: inactive; HIF activator: inactive; ALR inh: 99; Mot1-301 SUMO: inactive

How did Cc1ccc(-n2nnc3c(=O)n(Cc4cccc(C)c4)cnc32)cc1 do in these assays?
AI-2 QS mod: inactive; HIF activator: inactive; ALR inh: inactive; Mot1-301 SUMO: 405

How did Oc1ccc(Br)cc1-c1cc(-c2ccco2)[nH]n1 do in these assays?
AI-2 QS mod: inactive; HIF activator: inactive; ALR inh: 92; Mot1-301 SUMO: inactive

Results for CN(Cc1ccco1)S(=O)(=O)c1nnc(NC(=O)c2cccc(Cl)c2)s1 ?
AI-2 QS mod: inactive; HIF activator: inactive; ALR inh: 96; Mot1-301 SUMO: inactive

Results for CCn1c2ccccc2c2cc(NC(=O)CSc3nnc(-c4ccc(OC)c(OC)c4)n3N)ccc21 ?
AI-2 QS mod: inactive; HIF activator: inactive; ALR inh: 98.4; Mot1-301 SUMO: inactive

Results for c1ccc(Nc2c(-c3ccco3)nc3ccccn23)cc1 ?
AI-2 QS mod: inactive; HIF activator: inactive; ALR inh: 98; Mot1-301 SUMO: inactive

Results for CCc1nnc(NC(=O)CCn2cnc3ccccc3c2=O)s1 ?
AI-2 QS mod: inactive; HIF activator: inactive; ALR inh: inactive; Mot1-301 SUMO: inactive

How did Cc1cc(=O)[nH]c(SCC(=O)c2ccc(O)c(O)c2)n1 do in these assays?
AI-2 QS mod: inactive; HIF activator: inactive; ALR inh: 99; Mot1-301 SUMO: inactive

Results for O=C(Nc1ccc(N2CCCC2)cc1)C(Cl)c1ccccc1 (configuration not stated) ?
AI-2 QS mod: inactive; HIF activator: inactive; ALR inh: 98; Mot1-301 SUMO: inactive

What do the screens show for `Cc1cc(=O)n(C)c(=O)n1CCCCCCOc1cccc([N+](=O)[O-])c1`?
AI-2 QS mod: inactive; Mot1-301 SUMO: inactive

How did COc1ccc(-c2n(Cc3ccccc3)c3ccccc3[n+]2Cc2ccccc2)cc1 do in these assays?
AI-2 QS mod: inactive; HIF activator: inactive; ALR inh: inactive; Mot1-301 SUMO: inactive

Results for Nc1cccc(-c2nc3ccccc3s2)c1 ?
AI-2 QS mod: inactive; HIF activator: inactive; ALR inh: 99; Mot1-301 SUMO: inactive

Results for O=c1[nH]n(Cc2ccccc2)c2ccccc12 ?
AI-2 QS mod: inactive; HIF activator: inactive; ALR inh: 99; Mot1-301 SUMO: inactive

How did COc1ccc(-c2csc3[nH]c(=S)n(-c4ccccc4)c(=O)c23)cc1OC do in these assays?
AI-2 QS mod: inactive; HIF activator: inactive; ALR inh: 83; Mot1-301 SUMO: inactive

What do the screens show for `Cc1cc(C)cc(NC(=O)CCC(=O)Nc2nnc(C(C)C)s2)c1`?
AI-2 QS mod: inactive; HIF activator: inactive; ALR inh: inactive; Mot1-301 SUMO: inactive

What do the screens show for `Cn1c(CCNC(=O)c2ccccc2Cl)n[nH]c1=S`?
AI-2 QS mod: inactive; HIF activator: inactive; ALR inh: 96

Results for CCCc1cc(C(=O)N2CCCC(C(=O)c3cc(C)c(OC)c(C)c3)C2)n(C)n1 (configuration not stated) ?
AI-2 QS mod: inactive; HIF activator: inactive; ALR inh: inactive; Mot1-301 SUMO: inactive

How did COCCSc1ccccc1C(=O)N1CCN(c2ccccc2)CC1 do in these assays?
AI-2 QS mod: inactive; HIF activator: inactive; ALR inh: 87.2; Mot1-301 SUMO: inactive

What do the screens show for `CC(C(=O)Nc1ccccc1-c1ccccc1)N1CCN(C(=O)c2ccccc2)CC1` (configuration not stated)?
AI-2 QS mod: inactive; HIF activator: 34; Mot1-301 SUMO: inactive

Results for O=C1CCCC2=C1C(c1ccc(O)c(O)c1)c1c(ccc3ncccc13)N2 (configuration not stated) ?
AI-2 QS mod: inactive; HIF activator: inactive; ALR inh: 100; Mot1-301 SUMO: inactive

What do the screens show for `CN(C)c1ccc(N/C(=N\S(=O)(=O)c2cccs2)c2ccccc2)cc1`?
AI-2 QS mod: inactive; HIF activator: inactive; ALR inh: 99; Mot1-301 SUMO: inactive

Results for CC(C(=O)Nc1ccc(N2CCOCC2)cc1)N1C(=O)NC(C)(C)C1=O (configuration not stated) ?
ALR inh: inactive; Mot1-301 SUMO: inactive

What do the screens show for `O=c1[nH]c(/C=C\c2cccc(Cl)c2)nc(O)c1[N+](=O)[O-]`?
AI-2 QS mod: inactive; HIF activator: inactive; ALR inh: 98; Mot1-301 SUMO: inactive

How did NS(=O)(=O)c1ccc(N2CCN(C(=O)c3ccco3)CC2)nc1 do in these assays?
ALR inh: inactive; Mot1-301 SUMO: inactive

Results for Fc1ccccc1Nc1n[nH]c(=S)s1 ?
AI-2 QS mod: inactive; HIF activator: inactive; ALR inh: 98.7; Mot1-301 SUMO: inactive

Results for CCN(C[C@H]1N[C@@](Cc2ccccc2)(C(=O)OC)[C@H]2C(=O)N(Cc3ccccc3)C(=O)[C@@H]12)C(=O)Nc1ccc(C(F)(F)F)cc1 ?
ALR inh: inactive; Mot1-301 SUMO: inactive

Results for CN(CC(=O)Nc1n[nH]c(=S)s1)S(=O)(=O)c1cccc2cccnc12 ?
AI-2 QS mod: inactive; HIF activator: inactive; ALR inh: inactive; Mot1-301 SUMO: inactive

What do the screens show for `COc1ccccc1C(=O)COC(=O)c1cc([N+](=O)[O-])ccc1N1CCOCC1`?
AI-2 QS mod: inactive; HIF activator: inactive; ALR inh: inactive; Mot1-301 SUMO: inactive

How did Clc1ccc(OCCOCCNCc2ccccc2)cc1Cl do in these assays?
AI-2 QS mod: inactive; HIF activator: inactive; ALR inh: inactive; Mot1-301 SUMO: inactive

Results for Cc1ccccc1C(=O)Nc1ccc(N2CCCC2)cc1 ?
AI-2 QS mod: inactive; HIF activator: inactive; ALR inh: 92; Mot1-301 SUMO: inactive

How did Cc1ccc(CN2CCSc3ccc(C(=O)NCc4cccnc4)cc32)cc1 do in these assays?
AI-2 QS mod: inactive; HIF activator: inactive; ALR inh: inactive; Mot1-301 SUMO: inactive

How did O=c1oc2ccc3ccccc3c2cc1-c1nnc(-c2ccccc2)o1 do in these assays?
AI-2 QS mod: inactive; HIF activator: inactive; ALR inh: inactive; Mot1-301 SUMO: inactive

What do the screens show for `COc1cc(C=C2C(=O)c3ccccc3C2=O)cc(OC)c1`?
AI-2 QS mod: inactive; HIF activator: inactive; Mot1-301 SUMO: inactive

What do the screens show for `COc1cc(CNCCCN2CCOCC2)cc(Cl)c1OCC(=O)NC(C)(C)C`?
AI-2 QS mod: inactive; HIF activator: inactive; ALR inh: inactive; Mot1-301 SUMO: inactive

Results for N#Cc1ccc(CN2CCN(C(=O)c3ccc(S(=O)(=O)N4CCCCCC4)cc3)CC2)cc1 ?
ALR inh: inactive; Mot1-301 SUMO: inactive
